Reference: PubChem BioAssay (Tox21)
“And” between values parts separate entries of the source, which are not always exact repeats. Equal entries are not always repeated. Records with an inconclusive call do not appear. A call without a number means that no potency is given here. Where a structure was tested more than once in an assay, its records may differ in their call. The source made the active and inactive calls. Calls follow the shape of the full dose curve.
Potency is read from the fitted curve at half-maximal effect.

Test: qHTS assay for small molecule disruptors of the mitochondrial membrane potential - cell viability (AID 720634); also: nearly all actives have a fitted effect of over 20% in size
Details: HepG2 viability, ATP luminescence (CellTiter-Glo), 1 h; series mostly up to 83.2 µM
Source text: U.S. Tox21 Program National Center for Advancing Translational Sciences [NCATS] NIH Chemical Genomics Center [NCGC] U.S. Environmental Protection Agency [EPA] National Institutes of Environmental Health Sciences [NIEHS] National Toxicology Program [NTP] U.S. Food and Drug Administration [FDA] Tox21 Assay Overview: Mitochondrial membrane potential (MMP), one of the parameters for mitochondrial function, is generated by mitochondrial electron transport chain that creates an electrochemical gradient by a series of redox reactions. This gradient drives the synthesis of ATP, a crucial molecule for various cellular processes. Measuring MMP in living cells is commonly used to assess the effect of chemicals on mitochondrial function; decreases in MMP can be detected using lipophilic cationic fluorescent dyes. […] The dye accumulates in the mitochondria of healthy cells as aggregates, with red fluorescence. The mitochondrial potential decreases and the dye could not accumulate in the mitochondria and remains in the cytoplasm in monomers, with green fluorescence. In addition to the mitochondrial potential assay, these cells were also used to test the cytotoxicity by determining the cell viability in the culture based on the quantitation of ATP present. The cytotoxicity was measured in the same assay well of MMP assay.
Tox21 Assay Protocol Summary: 2,000 HepG2 cells in 5 uL/well were dispensed into black, clear-bottom 1536-well plates using a Multidrop Combi (Thermo Scientific) dispenser. The assay plates were incubated for an overnight at 37 C to allow cells to attach to the wells, followed by the transfer of 23 nL compound or DMSO vehicle by a pin tool (Kalypsys). The plates were incubated for 1 hr at 37 C and 5% CO2, followed by the addition of 5 uL of 2X m-MPI dye into each well using Flying Reagent Dispenser (Aurora Discovery) and then CellTiter-Glo reagent was added at 4 uL/well and incubated 30 min at room temperature. Then luminescence intensity was quantified on a ViewLux CCD-based plate reader.
For `Clc1ccccc1`, the Potency was “inactive”.
With `Cc1cccc(C)c1NC1=NCCCS1` the Potency was “inactive”.
With `C[N+]1(CCF)[C@@H]2CC[C@H]1CC(OC(=O)C(O)(c1ccccc1)c1ccccc1)C2` (stereo not given in full) the Potency was “inactive”.
For `O=[N+]([O-])c1cc(Cl)c(Cl)cc1Cl`, the Potency was “inactive”.
For `CNC(=O)Oc1cccc(N=CN(C)C)c1`, the Potency was “inactive”.
With `C[CH2][Hg][S]c1ccccc1C(=O)O` the Potency was 13.3 µM (active) and 15.4 µM (active).
With `C=C(Cl)Cl` the Potency was “inactive”.
In the case of `CCCCCCCCCCCC[N+](C)(C)CCOc1ccccc1`, the Potency was “inactive and 68.6 µM (active)”.
With `OCCCl` the Potency was “inactive”.
For `C=CCSSCC=C`, the Potency was “inactive”.
In the case of `SCc1ccccc1`, the Potency was “inactive”.
With `Cc1nc2ccccc2c(=O)n1-c1ccccc1Cl` the Potency was “inactive”.
For `O=C(O)C(O)C(O)C(=O)O` (stereo not given), the Potency was “inactive”.
With `CCN(C(C)=O)c1cccc(-c2ccnc3c(C#N)cnn23)c1` the Potency was “inactive”.
In the case of `c1ccc2sc(SNC3CCCCC3)nc2c1`, the Potency was “inactive”.
In the case of `COC1=CC(=O)O[C@@H](/C=C/c2ccc3c(c2)OCO3)C1`, the Potency was “inactive”.
With `CCOP(=S)(S)OCC` the Potency was “inactive”.
For `C[C@]12CC[C@H]3[C@@H](CCC4=CC(=O)CC[C@@H]43)[C@@H]1CC[C@@H]2OC(=O)CCc1ccccc1`, the Potency was “inactive”.
In the case of `Cc1ccccc1`, the Potency was “inactive”.
With `O=C(Cc1ccccc1)OCCc1ccccc1` the Potency was “inactive”.
With `NC(=O)CF` the Potency was “inactive”.
In the case of `CC(C)(C)NCC(O)c1ccccc1Cl` (stereo not given), the Potency was “inactive”.
For `Cc1ccc(N)c(C)c1`, the Potency was “inactive”.
For `CCC1(C2=NCCN2)Cc2ccccc2O1` (stereo not given), the Potency was “inactive”.
For `Cc1ccc2c(C)cccc2c1`, the Potency was “inactive”.
For `O=C(O)c1cc(I)cc(I)c1I`, the Potency was “inactive”.
In the case of `O=C([O-])c1ccccn1.O=C([O-])c1ccccn1.O=C([O-])c1ccccn1.[Cr+3]`, the Potency was “inactive”.
In the case of `N#CC1(N=NC2(C#N)CCCCC2)CCCCC1`, the Potency was “inactive”.
With `CON(C)C(=O)Nc1ccc(Cl)cc1` the Potency was “inactive”.
With `O=C=NC1CCCCC1` the Potency was “inactive”.
In the case of `COCc1cnc(C2=NC(C)(C(C)C)C(=O)N2)c(C(=O)O)c1` (stereo not given), the Potency was “inactive”.
For `C=CC(=O)OCC`, the Potency was “inactive”.
In the case of `CN1CC[C@]23c4c5ccc(O)c4O[C@H]2[C@@H](O)C=C[C@H]3[C@H]1C5`, the Potency was “inactive”.
With `FC(Cl)(Cl)C(F)(Cl)Cl` the Potency was “inactive”.
In the case of `CCCCCCCCCCCCCCCl`, the Potency was “inactive”.
With `CC[N+]1(C)CCCC(OC(=O)C(O)(c2ccccc2)c2ccccc2)C1` (stereo not given) the Potency was “inactive”.
With `CC(C)(C)OOC(C)(C)CCC(C)(C)OOC(C)(C)C` the Potency was “inactive”.
In the case of `O=C1CC[C@@]2(O)[C@H]3Cc4ccc(O)c5c4[C@@]2(CCN3CC2CC2)[C@H]1O5`, the Potency was “inactive”.
In the case of `CCCCC#N`, the Potency was “inactive”.
With `N#CC(C#N)=C(C#N)C#N` the Potency was “inactive”.
